Molecules are shown by their SMILES. Active and inactive are the calls of the source.

Assay [1] can be described thus: E. coli DRC41 culture turbidity changes, primary screen, E. coli filamentation inducer project, strain DRC41, OD650, 48 h (AID 1152).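 Also: E. coli MC1000 strain DRC41 lacking acrAB efflux pump and sulA.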 To be noted: E. coli DRC41 (acrAB sulA), higher = more signal, called active from +8 up or from −8 down.
Assay [2] in a line: small-molecule binders of probe aLefty1, primary screen, biochemical, small-molecule microarray, 635/667 nm fluorescence (AID 1153).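 Also: score merges spot fluorescence with signal-to-noise ratio from the scanned slide images.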 To be noted: higher = more signal.
The nature of assay [3]: PSAC antagonists in infected red cells, primary screen, cell-based, P. falciparum Indochina, OD700, 1 h (AID 1154). To be noted: P. falciparum Indochina infected RBC osmotic lysis, higher = more signal, called active from +8 up or from −8 down.
The nature of assay [4]: PSAC antagonists in infected red cells, primary screen, cell-based, P. falciparum Indochina, OD700, 2 h (AID 1155).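 Also: lysis reports solute entry through the parasite surface anion channel PSAC; channel blockers reduce lysis of infected cells.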 The following applies: P. falciparum Indochina infected erythrocytes, osmotic lysis OD700; higher = more signal, called active from +8 up or from −8 down.
A short description of assay [5]: osmotic lysis modulators in infected erythrocytes, primary screen, PSAC antagonist project, cell-based, P. falciparum Indochina, OD700, 3 h (AID 1156). To be noted: higher = more signal, called active from +8 up or from −8 down.
Assay [6] can be described thus: PSAC antagonists in infected red cells, primary screen, cell-based, P. falciparum Indochina, OD700, 18 h (AID 1157). The following applies: P. falciparum Indochina infected erythrocytes, osmotic lysis OD700, 18 h; higher = more signal, called active from +8 up or from −8 down.
Assay [7] can be described thus: modulators of S6 phosphorylation in cells, primary screen, cell-based, A549, cytoblot, luminescence, serum-stimulated (AID 1158).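 Also: serum-stimulated A549 lung adenocarcinoma cells; signal is phosphorylated S6 detected by cytoblot immunostaining with HRP secondary.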 The following applies: A549 phospho-S6 cytoblot, 5 h, higher = more signal.
For assay [8], the target named is NADPH oxidase 2 (Homo sapiens) (UniProt P04839). The assay can be described thus: NOX2-dependent H2O2 signal modulators, primary screen, NOX inhibitor project, cell-based, HEK293-NOX2, PMA-stimulated, Amplex Red fluorescence (AID 1159). Also: test concentration not given here. To be noted: 45 min, higher = more signal, called active from +8 up or from −8 down.
Sequence of NADPH oxidase 2 (Homo sapiens) (P04839 whole entry, looked up): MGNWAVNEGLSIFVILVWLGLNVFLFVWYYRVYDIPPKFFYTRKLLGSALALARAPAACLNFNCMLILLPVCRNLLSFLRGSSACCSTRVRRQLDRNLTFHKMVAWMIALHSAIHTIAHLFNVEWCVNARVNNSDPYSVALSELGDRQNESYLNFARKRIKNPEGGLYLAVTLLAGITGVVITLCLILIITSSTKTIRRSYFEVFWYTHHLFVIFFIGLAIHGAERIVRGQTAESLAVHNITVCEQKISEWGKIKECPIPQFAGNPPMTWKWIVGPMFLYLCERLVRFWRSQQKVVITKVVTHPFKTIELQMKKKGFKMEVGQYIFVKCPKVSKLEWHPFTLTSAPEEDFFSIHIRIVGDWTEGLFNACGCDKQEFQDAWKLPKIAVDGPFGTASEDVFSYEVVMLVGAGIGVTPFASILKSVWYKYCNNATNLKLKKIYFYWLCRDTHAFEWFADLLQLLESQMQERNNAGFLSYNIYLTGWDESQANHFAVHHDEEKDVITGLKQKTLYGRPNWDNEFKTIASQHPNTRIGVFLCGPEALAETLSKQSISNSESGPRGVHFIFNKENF
Assay [9] addresses NADPH oxidase 4 (Homo sapiens) (UniProt Q9NPH5). The assay can be described thus: NOX4-dependent H2O2 signal modulators, primary screen, NOX inhibitor project, cell-based, HEK293-NOX4, tetracycline-induced, Amplex Red fluorescence (AID 1160). The following applies: 45 min, higher = more signal, called active from +8 up or from −8 down.
Assay [10] concerns the target NADPH oxidase 5 (Homo sapiens) (UniProt Q96PH1). In words: NOX5-dependent H2O2 signal modulators, primary screen, NOX inhibitor project, cell-based, HEK293-NOX5, Amplex Red fluorescence (AID 1161). The following applies: HEK293-NOX5, ionomycin, 45 min, higher = more signal.
The nature of assay [11]: A549 cell viability effects, profiling panel, calcein-AM fluorescence, 48 h, basal (AID 1162). Also: test concentration not given here. The following applies: higher = more signal.
Assay [12] in a line: adipocyte viability effects, profiling panel, cell-based, 3T3-L1 adipocytes, calcein-AM fluorescence, 48 h, basal (AID 1163). Also: test concentration not given here. To be noted: 3T3-L1 adipocytes viability, higher = more signal.
The nature of assay [13]: HepG2 cell viability effects, profiling panel, calcein-AM fluorescence, 48 h, basal (AID 1164). Also: test concentration not given here. The following applies: higher = more signal.
Assay [14] in a line: MM1S cell viability effects, profiling panel, calcein-AM fluorescence, 48 h, basal (AID 1165).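 Also: viability of MM1S multiple myeloma cells under basal unstimulated conditions; test concentration not given here.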 To be noted: higher = more signal.
The nature of assay [15]: basal RPMI8226 viability, no added stimulus, profiling panel, cell-based, calcein-AM fluorescence, 48 h, PK04 Diversity Set (AID 1166).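 Also: cells grown under basal conditions without added stimulus; test concentration not given here.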 To be noted: RPMI8226 myeloma viability, higher = more signal.
A short description of assay [16]: basal HepG2 mitochondrial membrane potential changes, profiling panel, cell-based, JC-1 fluorescence, 24 h, 100 nL compound (AID 1167). Also: test concentration not given here. To be noted: higher = more signal.
A short description of assay [17]: basal 3T3-L1 adipocyte mitochondrial potential changes, profiling panel, cell-based, JC-1 fluorescence, 3T3-L1 adipocytes, 24 h, 100 nL compound (AID 1168). Also: test concentration not given here. The following applies: JC-1 mitochondrial fluorescence, higher = more signal, called active from +8 up or from −8 down.
The nature of assay [18]: basal RPMI8226 mitochondrial membrane potential changes, profiling panel, cell-based, JC-1 fluorescence, 24 h, 100 nL compound (AID 1169). Also: test concentration not given here. The following applies: RPMI8226 myeloma, JC-1 mitochondrial potential fluorescence, higher = more signal.
Assay [19] is described as follows: basal MM1S mitochondrial membrane potential changes, profiling panel, cell-based, JC-1 fluorescence, 24 h, 100 nL compound (AID 1170). Also: test concentration not given here. To be noted: higher = more signal.
The nature of assay [20]: A549 lung cancer cell viability effects, profiling panel, resazurin fluorescence, 24 h, PK04 Diversity Set (AID 1171). Also: test concentration not given here. The following applies: higher = more signal, called active from +8 up or from −8 down. (Resazurin is reduced to fluorescent resorufin, in cell work by metabolically active cells.)

Sequence of NADPH oxidase 5 (Homo sapiens) (Q96PH1 whole entry, looked up): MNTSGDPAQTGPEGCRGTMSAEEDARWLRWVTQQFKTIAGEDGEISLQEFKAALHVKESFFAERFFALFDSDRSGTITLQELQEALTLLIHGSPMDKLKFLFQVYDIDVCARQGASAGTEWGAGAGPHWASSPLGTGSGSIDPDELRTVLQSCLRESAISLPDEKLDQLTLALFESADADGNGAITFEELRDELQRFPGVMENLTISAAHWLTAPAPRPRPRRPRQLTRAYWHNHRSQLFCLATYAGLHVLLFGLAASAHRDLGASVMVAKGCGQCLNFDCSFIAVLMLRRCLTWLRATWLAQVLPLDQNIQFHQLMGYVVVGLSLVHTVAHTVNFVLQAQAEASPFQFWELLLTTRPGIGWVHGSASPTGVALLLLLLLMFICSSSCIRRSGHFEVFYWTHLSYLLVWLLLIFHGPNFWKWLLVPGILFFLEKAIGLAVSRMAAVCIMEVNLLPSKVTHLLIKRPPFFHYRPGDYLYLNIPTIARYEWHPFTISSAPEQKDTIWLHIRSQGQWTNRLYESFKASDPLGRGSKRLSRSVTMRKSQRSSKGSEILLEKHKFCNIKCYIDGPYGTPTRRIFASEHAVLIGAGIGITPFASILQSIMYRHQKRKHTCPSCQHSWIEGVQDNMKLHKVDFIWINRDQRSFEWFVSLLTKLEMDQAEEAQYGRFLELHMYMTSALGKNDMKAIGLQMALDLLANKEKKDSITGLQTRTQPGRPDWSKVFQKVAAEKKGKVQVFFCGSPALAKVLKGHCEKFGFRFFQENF
Sequence of NADPH oxidase 4 (Homo sapiens) (Q9NPH5 whole entry, looked up): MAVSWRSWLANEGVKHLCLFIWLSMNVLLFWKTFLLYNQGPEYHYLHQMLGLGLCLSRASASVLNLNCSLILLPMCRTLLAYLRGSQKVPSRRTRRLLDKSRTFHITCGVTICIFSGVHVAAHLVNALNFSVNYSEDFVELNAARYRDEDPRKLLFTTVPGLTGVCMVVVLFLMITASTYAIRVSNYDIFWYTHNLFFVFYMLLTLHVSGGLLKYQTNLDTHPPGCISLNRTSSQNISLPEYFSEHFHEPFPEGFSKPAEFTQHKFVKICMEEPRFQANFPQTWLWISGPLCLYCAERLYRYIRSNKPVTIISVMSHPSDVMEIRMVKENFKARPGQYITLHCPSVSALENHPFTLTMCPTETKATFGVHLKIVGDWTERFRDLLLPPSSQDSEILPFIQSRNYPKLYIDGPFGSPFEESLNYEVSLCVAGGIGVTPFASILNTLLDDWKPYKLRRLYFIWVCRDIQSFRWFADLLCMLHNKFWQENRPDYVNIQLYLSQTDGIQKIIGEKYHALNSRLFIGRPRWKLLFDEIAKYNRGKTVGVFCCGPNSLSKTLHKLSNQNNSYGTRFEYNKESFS

On to `O=C(NC1CC1)[C@@H]1c2ccccc2C(=O)N(CC23CC4CC(CC(C4)C2)C3)[C@H]1c1ccc(CO)cc1`, for which the z-score was 0.268 (inactive) in assay [1]; 1.56 (inactive) in assay [3]; 0.464 (inactive) in assay [4]; 1.48 (inactive) in assay [5]; 0.181 (inactive) in assay [6]; 0.268 in [7]. Also, the z-score is 0.507 (inactive) in assay [8]; 0.157 (inactive) in [9]; 0.412 in assay [10]; 0.554 in assay [11]; 0.875 in [12]; 0.232 in [13]. For the same molecule, the z-score in assay [14] is 0.0732; in assay [15], 0.202; in assay [16] it was 1.49; in assay [17], 0.397 (inactive); in [18], 0.555; in [19], -0.467. Further, the z-score in assay [20] is 1.5 (inactive). Besides, the composite z-score in assay [2] turned out to be 0.284.

With `CN(C)CCCCNC(=O)[C@H]1C[C@H]2C(=O)NCC(=O)N2[C@H]1c1ccc(O)cc1`, the z-score is 0.327 (inactive) in assay [1]; 2.9 (inactive) in [3]; 0.552 (inactive) in assay [4]; 0.447 (inactive) in assay [5]; 0.3 (inactive) in [6]; -0.468 in assay [7]. Also, the z-score is 1.06 (inactive) in assay [8]; 1.09 (inactive) in assay [9]; 1.18 in assay [10]; -0.685 in assay [11]; 0.364 in assay [12]; -0.239 in assay [13]. Besides, the z-score in [14] was 0.34; in assay [15] it was -0.0681; in [16] it was -0.253; in [17] it was -0.324 (inactive); in assay [18] it was 0.347; in [19] it was -0.371. The z-score in [20] was 1.05 (inactive). The composite z-score in assay [2] is -0.417.

`COC(=O)[C@@]1(Cc2ccccc2)N=C(c2ccc(OCCCO)cc2)O[C@H]1c1ccccc1CN=[N+]=[N-]`: the z-score in assay [1] was 1.11 (inactive); in [3], 23 (active); in assay [4] it was 7.26 (inactive); in assay [5] it was -0.202 (inactive); in assay [6], 2.21 (inactive); in [7], 0.239. The z-score was -6.02 (inactive) in assay [8]; -0.914 (inactive) in [9]; -3.31 in assay [10]; -2.95 in assay [11]; -0.565 in assay [12]; -5.45 in assay [13]. The z-score in [14] is -3.55; in [15] it was -3.96; in assay [16], -2.16; in assay [17], 1.22 (inactive); in assay [18] it was -1.13; in [19], -2.9. In addition, the z-score in [20] is -5.77 (inactive). This molecule gave a composite z-score in [2] of 0.313.

`COc1ccc([Si](C)(C)[C@@H]2[C@@H](CC(=O)N3Cc4ccccc4C[C@H]3CO)O[C@]3(C(=O)N(Cc4cccc(N5CCOC5=O)c4)c4ccccc43)[C@H]2C)cc1`: the z-score in assay [1] was -0.207 (inactive); in assay [3], 5.29 (inactive); in assay [4], 1.06 (inactive); in [5] it was 0.599 (inactive); in [6], 0.548 (inactive); in assay [7], 0.114. The z-score in assay [8] is -2.65 (inactive); in assay [9], 1.1 (inactive); in assay [10], -1.02; in assay [11], -1.43; in assay [12], 1.69; in [13], -0.443. The z-score is -2.51 in [14]; -3.32 in assay [15]; -0.0282 in assay [16]; 0.192 (inactive) in [17]; -1.16 in [18]; -1.01 in [19]. Also, the z-score in assay [20] was -2.45 (inactive). Also, the composite z-score in assay [2] worked out at 0.647.

With `COC(=O)[C@@]1(Cc2ccccc2)[C@H]2c3cc(C(=O)N(C)C)n(Cc4ccc(C(F)(F)F)nc4)c3C[C@H]2CN1C(=O)c1ccccc1`, the z-score is -1.64 (inactive) in assay [1]; 1.5 (inactive) in assay [3]; 0.234 (inactive) in assay [4]; 1.3 (inactive) in [5]; 0.715 (inactive) in [6]; 0.184 in assay [7]. Further, the z-score is 0.0745 (inactive) in [8]; -1.31 (inactive) in assay [9]; -3.12 in assay [10]; -1.28 in assay [11]; 0.286 in assay [12]; -0.628 in [13]. For the same molecule, the z-score in assay [14] was -0.214; in assay [15], -0.559; in assay [16], 1.71; in assay [17], -1.09 (inactive); in [18] it was -0.727; in [19], -0.79. For the same molecule, in assay [20], the z-score was 0.22 (inactive). For the same molecule, the composite z-score in [2] is 1.1.

`CN(C)CCCNC(=O)[C@@H]1c2ccccc2C(=O)N(Cc2ccccc2C(F)(F)F)[C@H]1c1ccc(CO)cc1`: the z-score in assay [1] is 1.77 (inactive); in assay [3], 2.54 (inactive); in [4], 0.793 (inactive); in assay [5], 1.21 (inactive); in assay [6] it was 0.64 (inactive); in [7] it was -0.0975. The z-score in [8] is 0.383 (inactive); in assay [9], 1.03 (inactive); in [10], 1.11; in [11] it was 1.42; in assay [12] it was 0.747; in assay [13], 1.13. The z-score in assay [14] is 0.353; in assay [15] it was 1.09; in assay [16], 2.98; in [17] it was -0.343 (inactive); in [18], 0.188; in assay [19], -0.317. In addition, the z-score in assay [20] was 1.45 (inactive). The molecule further came in with a composite z-score in [2] of -0.103.

`CC(C)=CCCC=C(C)C(O)C1C=CC2C(=O)N(c3ccccc3)C(=O)C2N1Nc1ccc(C#N)cc1` (stereo not given): the z-score in [1] was -0.817 (inactive); in assay [3] it was 15.5 (active); in assay [4], 1.88 (inactive); in [5], 0.918 (inactive); in [6], -1.08 (inactive); in assay [7], 0.0382. Besides, the z-score is -1.88 (inactive) in assay [8]; -1.6 (inactive) in [9]; -0.882 in [10]; 1.46 in assay [11]; 0.464 in [12]; 1.47 in assay [13]. For the same molecule, the z-score was -1.65 in [14]; -1.92 in assay [15]; -0.428 in assay [16]; -0.926 (inactive) in assay [17]; -0.483 in [18]; -1.29 in [19]. Moreover, the z-score in assay [20] was -1.18 (inactive). The same molecule returned a composite z-score in [2] of 0.304.

`C=CCNC(=O)[C@H]1[C@@H]2C(=O)O[C@@H](c3ccccc3)[C@@H](c3ccccc3)N2[C@@H](c2ccc(OCCO)cc2)[C@]12C(=O)Nc1ccccc12`: the z-score was 0.738 (inactive) in assay [1]; 10.1 (active) in [3]; 1.01 (inactive) in [4]; -0.444 (inactive) in assay [5]; 0.81 (inactive) in assay [6]; 0.0226 in [7]. Moreover, the z-score in assay [8] is 1.87 (inactive); in assay [9] it was 0.841 (inactive); in assay [10], -0.101; in assay [11] it was 0.375; in assay [12], 1.35; in [13], -0.503. In addition, the z-score in assay [14] is 0.287; in assay [15] it was -0.62; in [16] it was -1.21; in assay [17], -0.00331 (inactive); in [18] it was -0.522; in [19], -0.377. In addition, in assay [20], the z-score is 1.02 (inactive). The molecule further came in with a composite z-score in assay [2] of 1.21.

Turning to `Cc1ccc(S[C@]2(C(=O)NCCCN(C)C)CC(=O)N(C3Cc4ccccc4C3)[C@@H]2c2ccc(CO)cc2I)cc1`, the z-score in assay [1] was -0.759 (inactive); in assay [3], 4.32 (inactive); in [4], 0.903 (inactive); in assay [5] it was 0.925 (inactive); in assay [6], 0.352 (inactive); in assay [7], -0.0249. Also, the z-score in [8] was 0.914 (inactive); in assay [9], -1.12 (inactive); in [10] it was 2.56; in [11], 0.691; in [12], -0.749; in assay [13], -0.563. Further, the z-score in assay [14] is -2.64; in assay [15] it was -2.5; in [16], -0.188; in assay [17], -1.28 (inactive); in [18], -0.201; in assay [19], -1.09. For the same molecule, the z-score in [20] was 0.471 (inactive). Moreover, in assay [2], the composite z-score is -0.0882.

The values above are taken from PubChem BioAssay.
